SENP8 block-1 – blocks the human protease SENP8; purified SENP8, Z-RLRGG-aminoluciferin cleavage, luminescence; inhibition, % at 10 µM; 1.2% of 330,000 active; AID 2540; in the data active = inhibition above about 50%
Target sequence (Q96LD8 whole entry, looked up): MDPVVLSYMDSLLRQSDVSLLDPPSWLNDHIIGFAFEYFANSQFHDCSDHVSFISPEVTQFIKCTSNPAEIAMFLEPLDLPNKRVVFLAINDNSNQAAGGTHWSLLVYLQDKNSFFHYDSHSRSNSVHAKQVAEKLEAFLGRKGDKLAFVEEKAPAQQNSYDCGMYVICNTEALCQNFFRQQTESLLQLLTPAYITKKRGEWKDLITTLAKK
SENP6 inh – SENP6 protease inhibition | Q9GZR1 | Recombinant SENP6 catalytic domain, aminoluciferin luminescence | inhibition, % at 10 µM | 1.8% of 330,000 active;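 active = inhibition above about 50% at the single tested dose, limit read from the data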
Platelet DG rel – modulates dense granule release in human platelets; human platelet-rich plasma, SFLLRN dense granule ATP release, luminescence; inhibition, %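 (compounds screened at 7.5 µM in platelet-rich plasma)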; 0.22% of 300,000 active; AID 1663;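 active = mean replicate score, as percent of positive control, at or above 50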
SENP7 block – SENP7 protease inhibition. Q9BQF6. recombinant SENP7, Z-RLRGG-aminoluciferin luminescence, 40 min. inhibition, % at 5 µM. 1.5% of 330,000 active;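 active = inhibition above about 50% at the single test dose, limit read from the data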
Target sequence (Q9BQF6 706-1050 limits assumed): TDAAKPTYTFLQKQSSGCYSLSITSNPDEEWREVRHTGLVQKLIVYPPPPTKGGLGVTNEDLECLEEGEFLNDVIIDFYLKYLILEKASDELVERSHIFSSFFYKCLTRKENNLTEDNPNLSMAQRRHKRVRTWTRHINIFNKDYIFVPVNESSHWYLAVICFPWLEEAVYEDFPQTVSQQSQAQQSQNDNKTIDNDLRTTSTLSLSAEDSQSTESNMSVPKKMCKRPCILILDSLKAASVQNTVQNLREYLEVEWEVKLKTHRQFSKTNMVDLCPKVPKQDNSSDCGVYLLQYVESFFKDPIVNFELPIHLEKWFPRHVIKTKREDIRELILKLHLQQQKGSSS
SENP8 block-2 – blocks human SENP8 cleavage of Nedd8 substrate | Q96LD8 | recombinant SENP8, Nedd8 substrate fluorescence | inhibition, % at 20 µM | 0.64% of 360,000 active | AID 602440; in the data active = inhibition mostly above about 40%, no sharp cut-off; inactive = mostly below about 27%
SENP8 conf-1 – human SENP8 inhibition, confirmed | inhibition, % at 12.5 µM | shares compounds with SENP7 block | 40% of 6,200 active | Recombinant SENP8, Z-RLRGG-aminoluciferin luminescence, 60 min;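 active = mean inhibition across replicates above about 50%, limit read from the data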
SENP6 confirm – human SENP6 inhibition, confirmed. AID 488915. shares compounds with SENP7 block. inhibition, % at 12.5 µM. recombinant SENP6, Z-RLRGG-aminoluciferin luminescence. 58% of 6,200 active
SENP7 conf – confirmation of human SENP7 protease inhibitors; shares compounds with SENP7 block; recombinant SENP7, Z-RLRGG-aminoluciferin luminescence, 40 min; inhibition, % at 12.5 µM; 69% of 6,200 active; AID 488917
Casp3 SENP sel – caspase-3 inhibition (SENP selectivity assay). shares compounds with SENP7 block. purified caspase-3, Z-DEVD-aminoluciferin luminescence, 60 min. inhibition, % at 12.5 µM. 60% of 6,200 active;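 active = mean inhibition above about 50%, limit read from the data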
Target sequence (P42574 28-227 limits assumed): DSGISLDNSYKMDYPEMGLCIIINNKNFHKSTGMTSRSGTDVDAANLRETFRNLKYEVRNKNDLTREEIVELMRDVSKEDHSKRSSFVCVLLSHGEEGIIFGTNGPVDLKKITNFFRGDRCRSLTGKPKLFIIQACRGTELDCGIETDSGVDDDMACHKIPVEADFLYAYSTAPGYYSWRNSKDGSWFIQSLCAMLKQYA
SENP luc ctr – counter-screen for SENP inhibitors: luminescence interference | shares compounds with SENP7 block | Pre-incubated SENP8/Z-RLRGG-aminoluciferin, luciferase luminescence interference | inhibition, % at 12.5 µM | 39% of 6,200 active;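 active = mean inhibition above about 50% when retested at one dose, limit read from the data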
SENP8 conf-2 – confirmation of human SENP8 protease inhibitors | purified SENP8, Nedd8-AMC/pro-Nedd8 cleavage fluorescence, 30 min | 15% of 1,400 active | shares compounds with SENP8 block-2 | inhibition, % at 25 µM; in the data active = inhibition mostly above about 39%, no sharp cut-off; inactive = mostly below about 34%
Large screens that a line does not name were inactive (follow-up assays come after a bar, where shown); ! = not active in a repeat. Hits are enriched below; roughly 2.4% of the tested compounds scored in any of these assays.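 Rule for the calls, unless noted: active = mean inhibition above about 50% in the one-dose retest (limit read from the data); inactive = the rest.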

CN1CC[C@@]2(C)c3cc(O)ccc3N(C)[C@@H]12	SENP8 block-2 44.2! (no result: SENP8 block-1, SENP6 inh, Platelet DG rel, SENP7 block) | SENP8 conf-2 61.8
c1cncc(C2CCCCN2)c1 (stereo not given)	SENP8 block-2 55.2 | SENP8 conf-2 inactive
COc1ccccc1CCNC(=O)CCC(=O)N1CC2C[C@@H](C1)Cn1c2cccc1=O	SENP8 block-2 46.1 | SENP8 conf-2 inactive
COc1cc([N+](=O)[O-])c2ncccc2c1[N+](=O)[O-]	none (no result: SENP8 block-1, SENP6 inh, Platelet DG rel, SENP7 block)
CCN1CCN(c2cc(N3CCCC3)c([N+](=O)[O-])cc2F)CC1	SENP8 block-2 41.8 | SENP8 conf-2 inactive
CN1CCN(c2c(F)cc([N+](=O)[O-])c(N)c2Br)CC1	none
COc1ccc2c(c1)C13CCN4CC5=CCOC6CC(=O)N2C1C6C5CC43 (stereo not given)	none (no result: SENP8 block-1, SENP6 inh, Platelet DG rel, SENP7 block)
COc1cc2c(cc1OC)-c1c(OC)c(OC)cc3c1[C@H](C2)N(C)CC3	SENP6 inh 83.0, SENP7 block 51.6 | SENP8 conf-1 inactive | SENP6 confirm 66.0 | SENP7 conf inactive | Casp3 SENP sel inactive | SENP luc ctr inactive
CN1C(=O)C(=Cc2ccccc2OCc2ccc(Cl)cc2)C(=O)N(C)C1=O	SENP6 inh 75.1, SENP7 block 63.8 | SENP8 conf-1 inactive | SENP6 confirm 57.2 | SENP7 conf 76.2 | Casp3 SENP sel 51.9 | SENP luc ctr 69.8
CC1=CC(=O)OC2CC3OC4C[C@@H](C)C5OC6CC7O[C@]8(C)C/C=C\C9OC%10CC%11OC(CC(C)C%12OCCO%12)CC(O)[C@]%11(C)OC%10CC9OC8C[C@]7(C)O[C@]6(C)CCC5OC4C[C@]3(C)OC12 (stereo not given in full)	none (no result: Platelet DG rel)
C=CCCC1(C2=CCCCC2)C(=O)NC(=O)NC1=O	none (no result: SENP8 block-1, SENP6 inh, Platelet DG rel, SENP7 block)
O=C1NC(=O)C(Nc2ccc(Cl)c(Cl)c2)C(=O)N1	SENP8 block-2 65.2 (no result: SENP8 block-1, SENP6 inh, Platelet DG rel, SENP7 block) | SENP8 conf-2 75.8
CC(C)C(=O)NC(Oc1ccccc1Cl)C(Cl)(Cl)Cl (stereo not given)	none
O=C(CCc1ccccc1)N1C[C@H]2C[C@@H](C1)c1cccc(=O)n1C2	SENP8 block-2 61.2 | SENP8 conf-2 inactive
CC12CN3CC(C)(CN(C1)C31CCOCC1)C2=O	SENP8 block-2 40.7 | SENP8 conf-2 inactive
CN1CCN(c2cc(N3CCCCCC3)c(F)cc2[N+](=O)[O-])CC1	none
N#CC12c3ccccc3C(=O)N1Cc1cnnn1-c1ccccc12 (stereo not given)	none (no result: SENP8 block-1, SENP6 inh, Platelet DG rel, SENP7 block)
COc1cc(C2c3cc4c(c(O)c3CC3COC(=O)C32)OCO4)cc(OC)c1OC (stereo not given)	none (no result: SENP8 block-1, SENP6 inh, Platelet DG rel, SENP7 block)
COC(=O)C1=C(c2ccc(OC(F)(F)F)cc2)C[C@@H]2CC[C@H]1N2C(=O)N1CCC(O)CC1	none (no result: Platelet DG rel)
CCNCCNc1ccc([N+](=O)[O-])c2cccnc12	SENP8 block-2 63.1 | SENP8 conf-2 inactive
CC1CC2(C)C(=CC1=O)CCC1C3CCC(C)(O)C3(C)CC3OC312 (stereo not given)	none (no result: SENP8 block-1, SENP6 inh, Platelet DG rel, SENP7 block)
CN(C)c1ccccc1	none (no result: SENP8 block-1, SENP6 inh, Platelet DG rel, SENP7 block)
Cc1nonc1OCCNCCNc1ccc([N+](=O)[O-])c2cccnc12	SENP8 block-2 43.3 | SENP8 conf-2 inactive
CN(C)Cc1c[nH]c2ccccc12	SENP8 block-2 40.7 (no result: Platelet DG rel) | SENP8 conf-2 inactive
CN1C(=O)C(Cc2ccsc2)C(=O)N(C)C1=O	SENP8 block-2 47.0 | SENP8 conf-2 inactive
CC1CN(c2ccc([N+](=O)[O-])c3cccnc23)CC(C)N1 (stereo not given)	none
COc1ccc(P2(=O)Nc3ccccc3N2)cc1	none
OCCOc1ccccc1	SENP8 block-2 46.2 (no result: Platelet DG rel) | SENP8 conf-2 inactive
Cc1ccc(CN2Cc3ccc(Br)cc3-n3nncc3C2)cc1	none (no result: SENP8 block-1, SENP6 inh, Platelet DG rel, SENP7 block)
Cc1cccc(N=Nc2ccc(N(C)C)cc2)c1	SENP8 block-1 84.3, SENP6 inh 90.2, SENP7 block 87.1 | SENP8 conf-1 inactive | SENP6 confirm 82.7 | SENP7 conf inactive | Casp3 SENP sel inactive | SENP luc ctr inactive
C[C@H](N)CN1CCc2ccc(Br)cc21	none
O=C(c1ccco1)N1Cc2ccccc2-n2nncc2C1	none (no result: SENP8 block-1, SENP6 inh, Platelet DG rel, SENP7 block)
C=CCNC(=S)Nc1ccc(OC(=O)Nc2ccc(Cl)c(Cl)c2)cc1	none (no result: SENP8 block-1, SENP6 inh, Platelet DG rel, SENP7 block)
O=C(O)c1ccc([N+](=O)[O-])c([N+](=O)[O-])c1	SENP8 block-2 40.1 (no result: SENP8 block-1, SENP6 inh, Platelet DG rel, SENP7 block) | SENP8 conf-2 inactive
O=[N+]([O-])c1cccc(CN2CC=C(c3ccc(F)cc3)CC2)c1	none
O=C(Nc1ccc(Cl)c(Cl)c1)c1ccco1	SENP8 block-1 51.2, SENP6 inh 56.5 | SENP8 conf-1 59.6 | SENP6 confirm 57.6 | SENP7 conf 85.0 | Casp3 SENP sel inactive | SENP luc ctr inactive
CC1CCCCC12C(=O)NC(=O)NC2=O (stereo not given)	none (no result: SENP8 block-1, SENP6 inh, Platelet DG rel, SENP7 block)
O=[N+]([O-])c1ccccc1CN1CC=C(c2ccc(F)cc2)CC1	SENP8 block-2 44.2 | SENP8 conf-2 inactive
COc1cc(C2c3cc(O)c(OC)cc3CC3C(=O)OCC32)ccc1O (stereo not given)	SENP8 block-2 43.9 (no result: SENP8 block-1, SENP6 inh, Platelet DG rel, SENP7 block) | SENP8 conf-2 inactive
CN1C(=O)C(Cc2ccccc2)C(=O)N(C)C1=O	none (no result: SENP8 block-1, SENP6 inh, Platelet DG rel, SENP7 block)
COc1ccc2c(c1)NP(=S)(c1ccccc1)N2C (stereo not given)	SENP8 block-2 54.3 (no result: SENP8 block-1, SENP6 inh, Platelet DG rel, SENP7 block) | SENP8 conf-2 inactive
CCN1CCN(C(=O)COc2ccc3oc4c(c3c2)CCCC4)CC1	none (no result: Platelet DG rel)
Cc1ccc(NC(=O)c2snnc2C)cc1Cl	SENP6 inh 64.8, SENP7 block 60.2 | SENP8 conf-1 inactive | SENP6 confirm inactive | SENP7 conf 82.8 | Casp3 SENP sel 63.5 | SENP luc ctr 61.3
NNc1n[nH]c(=S)n1N	SENP8 block-2 42.0 | SENP8 conf-2 inactive
O=[N+]([O-])c1ccc(N2CCCC2)c2ncccc12	SENP8 block-2 81.3 | SENP8 conf-2 inactive
O=c1cc(C2CCNCC2)[nH][nH]1	SENP8 block-2 54.6 | SENP8 conf-2 inactive
Nc1c([N+](=O)[O-])cc(F)c(N2CCNCC2)c1Br	SENP8 block-2 43.7 | SENP8 conf-2 inactive
Brc1ccc2[nH]cc(C=NN3CCCCCC3)c2c1	none (no result: SENP8 block-1, SENP6 inh, Platelet DG rel, SENP7 block)
CCOC(=O)c1cnc(SCc2ccc(Cl)c(Cl)c2)nc1N1CC1	none (no result: SENP8 block-1, SENP6 inh, Platelet DG rel, SENP7 block)

High-throughput results (PubChem BioAssay)
